Laboratory results taken from PubChem BioAssay AID504920 (Johns Hopkins Ion Channel Center, 2011).
Activity calls are given as the source filed them.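 The calls were made as follows: active = peak hERG channel inhibition above 30% at some tested dose, together with a fitted dose response curve; inactive = no hERG inhibition at any dose, or no curve.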

Each compound was assayed against Voltage-gated inwardly rectifying potassium channel KCNH2 (Homo sapiens) (UniProt Q12809) (assay: KCNH2 potassium channel blockade – FluxOR Tl flux, hERG-expressing cells, selectivity assay for KCNK9 inhibitor project, SAR follow-up (AID 504920)). Details: FluxOR thallium flux fluorescence; series mostly up to 30 µM.
Chain of Voltage-gated inwardly rectifying potassium channel KCNH2 (Homo sapiens) (Q12809 whole entry, looked up): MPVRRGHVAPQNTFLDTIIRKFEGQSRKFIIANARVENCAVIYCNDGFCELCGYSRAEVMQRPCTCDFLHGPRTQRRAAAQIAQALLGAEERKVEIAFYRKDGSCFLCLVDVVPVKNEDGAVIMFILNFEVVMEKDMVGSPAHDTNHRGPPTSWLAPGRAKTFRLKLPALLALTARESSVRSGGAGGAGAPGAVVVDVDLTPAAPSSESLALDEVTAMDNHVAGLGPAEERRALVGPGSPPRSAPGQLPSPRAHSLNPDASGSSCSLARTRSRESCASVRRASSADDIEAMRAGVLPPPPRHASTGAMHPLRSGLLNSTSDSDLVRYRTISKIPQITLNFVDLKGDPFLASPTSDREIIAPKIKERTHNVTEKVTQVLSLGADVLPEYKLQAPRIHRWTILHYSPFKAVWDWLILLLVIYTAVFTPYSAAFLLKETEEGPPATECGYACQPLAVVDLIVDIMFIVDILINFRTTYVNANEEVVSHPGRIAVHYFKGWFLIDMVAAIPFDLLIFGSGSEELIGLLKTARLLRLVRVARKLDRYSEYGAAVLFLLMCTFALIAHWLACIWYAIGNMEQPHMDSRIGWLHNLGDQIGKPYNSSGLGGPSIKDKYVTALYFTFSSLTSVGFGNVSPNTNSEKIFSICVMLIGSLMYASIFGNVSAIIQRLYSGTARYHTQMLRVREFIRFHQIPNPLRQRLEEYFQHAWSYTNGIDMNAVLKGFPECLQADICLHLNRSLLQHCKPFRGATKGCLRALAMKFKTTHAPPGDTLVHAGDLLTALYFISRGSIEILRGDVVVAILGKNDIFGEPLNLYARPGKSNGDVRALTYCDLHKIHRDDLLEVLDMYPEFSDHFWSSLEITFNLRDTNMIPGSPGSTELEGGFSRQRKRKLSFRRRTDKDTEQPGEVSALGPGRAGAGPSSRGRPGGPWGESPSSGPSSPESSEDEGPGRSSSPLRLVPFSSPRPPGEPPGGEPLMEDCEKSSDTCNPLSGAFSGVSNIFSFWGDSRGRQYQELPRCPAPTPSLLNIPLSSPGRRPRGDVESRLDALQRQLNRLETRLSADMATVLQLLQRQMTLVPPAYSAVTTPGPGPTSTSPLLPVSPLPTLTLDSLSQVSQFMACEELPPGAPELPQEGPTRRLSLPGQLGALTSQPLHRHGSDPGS

SMILES | outcome
Cc1cccc(C(=O)Nc2ccccc2C(=O)Nc2ccccc2)c1 | inactive
Cc1cccc(C(=O)Nc2cccc(C(=O)Nc3ccccc3)c2)c1 | inactive
Cc1cccc(NC(=O)c2ccccc2NC(=O)c2ccccc2)c1 | inactive
Cc1cccc(NC(=O)c2cccc(NC(=O)c3ccccc3)c2)c1 | inactive
Cc1cccc(C(=O)Nc2ccc(C(=O)Nc3ccccc3)cc2)c1 | inactive
